# SSB-PriA inh – inhibitors of Klebsiella pneumoniae PriA binding to SSB C-terminal tail, primary screen, biochemical, AlphaScreen | AlphaScreen SSBct-PriA binding, biotinylated peptide | PriA–SSB C-terminal tail interaction (Klebsiella pneumoniae) | inhibition, % at 33 µM | actives 0.6% (n = 430,000); in the data active = inhibition mostly above about 37%, no sharp cut-off; inactive = mostly below about 20%;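 also: plate controls were negative control peptide for no effect and reference peptide for full effect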
# Anthrax LF inh2 – Bacillus anthracis LF protease inhibitors, primary screen, biochemical, multiplex microsphere, MLPCN library; Lethal factor (Bacillus anthracis), P15917; multiplex microsphere protease cleavage assay; inhibition, % at 10 µM; actives 0.12% (n = 360,000); also: plate controls were buffer without enzyme for full effect and enzyme alone for no effect
# Bead autofluor – flagged as autofluorescent in microsphere protease counterscreen | compound autofluorescence counterscreen, microsphere flow cytometry; active compounds read high | fluorescence intensity (concentration not given with the values) | actives 3.1% (n = 360,000) | AID 624483; in the data active = fluorescence intensity above about 16000; inconclusive = no clear call, values can overlap the other calls
# BoNT-A LC inh2 – BoNT/A light chain protease inhibitors, primary screen, biochemical, flow cytometry, MLPCN library | Botulinum neurotoxin type A light chain protease (Clostridium botulinum A str. ATCC 3502) | multiplex microsphere protease substrate cleavage | inhibition, % at 10 µM | actives 0.17% (n = 360,000) | AID 588499, 2011; also: plate controls were buffer without enzyme for full effect and enzyme alone for no effect
# BoNT-F LC inh – BoNT/F light chain protease inhibitors, primary screen, biochemical, flow cytometry, MLPCN library | Botulinum neurotoxin type F light chain protease (Clostridium botulinum) | Multiplex microsphere protease cleavage assay | inhibition, % at 10 µM | actives 0.22% (n = 360,000) | AID 588497, 2011; in the data active = inhibition above about 35%, passing the limit was not always enough; inconclusive = no clear call, values can overlap the other calls; also: plate controls were buffer without enzyme for full effect and enzyme alone for no effect
# * hit, by the source's call; i = inactive; ? = inconclusive; / = no result shown. Shown are actives, neighbours in structure and some others; about 3.1% of the full set was active somewhere. Rule as the data show it, unless noted: active = inhibition above about 30%; inconclusive = no clear call, values can overlap the other calls; inactive = below that.
SMILES,SSB-PriA inh,Anthrax LF inh2,Bead autofluor,BoNT-A LC inh2,BoNT-F LC inh
CCOC(=O)N1CCC(N2CCN(S(=O)(=O)c3ccc(Cl)cc3)CC2)CC1,-8,2,19293*,?,3
O=C(NC1(C(F)(F)F)C(=O)Nc2c1c(=O)[nH]c(=O)n2-c1ccc(F)cc1)c1cccnc1 (stereo not drawn),1,-7,18307*,5,4
O=C(c1sc2ccccc2c1Cl)N(Cc1ccccc1)C1CCS(=O)(=O)C1 (stereo not drawn),-1,/,/,/,/
O=C(NCc1ccccn1)C1CCC(=O)N1C1CCCCC1 (stereo not drawn),104*,-3,4369,0,-6
Nc1c(C(=O)NCc2ccc(Cl)cc2)sc2nc3c(c(C(F)(F)F)c12)CCC3,-33,1,15715,6,6
CCOC(=O)c1ccc(N2C(=O)CC(Sc3ncccn3)C2=O)cc1 (stereo not drawn),-12,-4,3427,1,?
CCc1nnc(NC(=O)CSc2nnc(-c3ccccc3O)n2CC)s1,2,0,25104*,-4,-3
COc1ccc(N2C(=O)CC(=O)NC2=O)cc1,-6,4,8548,1,7
COc1ccccc1C(=O)C1Nc2ccccc2-c2nnc(SC)nc2O1 (stereo not drawn),-12,2,21854*,4,7
O=[N+]([O-])c1ccc(O)c(/C=N/Nc2ccccn2)c1,/,7,2089,21,67*
Cn1cccc1/C=N/NC(=O)Cc1cccs1,i,43*,3872,-1,?
CCOc1ccccc1C1CC(c2ccccc2NS(C)(=O)=O)=NN1C(=O)c1cccs1 (stereo not drawn),5,/,/,/,/
CS(=O)(=O)N1CCc2nc(NC(=O)c3ccc4nsnc4c3)sc2C1,-3,/,/,/,/
Cc1ccc(C2CC2C(=O)NNC(=S)Nc2cccc(C)c2)cc1 (stereo not drawn),1,8,9946,-1,0
COc1ccc(S(=O)(=O)N2CCC(C(=O)NCC3CCCO3)CC2)cc1 (stereo not drawn),-7,0,20959*,6,5
COc1ccc(CCNC(=O)CSc2nc3ccccc3o2)cc1OC,-17,-1,23875*,-3,-6
CCC(/C=C1\Sc2ccc(OC)cc2N1CCO)=C\c1sc2ccc(OC)cc2[n+]1CCO,23,-26,1224,40*,-120
CC1(C(=O)O)CCC(C(=O)NC2CCCCCC2)C1(C)C (stereo not drawn),-6,1,21823*,5,3
COc1ccc(Cl)cc1S(=O)(=O)NCCCN1CCN(c2ccccc2)CC1,2,/,/,/,/
O=C(NCCCc1ccccc1)c1cnn(-c2ccccc2Cl)c1-n1cccc1,3,/,/,/,/
CN1CCN(c2ccccc2NC(=O)c2cc3ccccc3o2)CC1,0,1,21317*,3,0
CCc1c(C)nc2c(-c3ccccc3)c(C)nn2c1NCCc1ccc(OC)c(OC)c1,-22,/,/,/,/
Cc1cc(C)cc(C(=O)Nc2nc(-c3ccccn3)cs2)c1,92*,/,/,/,/
Cc1ccc(Nc2ccc(S(=O)(=O)N3CCOCC3)cc2[N+](=O)[O-])cc1C,69*,-1,2474,0,-12
Cc1cc(N2CCN(c3ccccc3)CC2)nc(N)n1,0,1,20567*,?,-2
SMILES,SSB-PriA inh,Anthrax LF inh2,Bead autofluor,BoNT-A LC inh2,BoNT-F LC inh
COc1ccc(CCN2C(=O)c3cccc4cccc(c34)C2=O)cc1OC,-5,-17,17334*,11,10
CCC(C)c1ccc(O)c(N)c1 (stereo not drawn),6,-3,16286*,0,-3
CCc1ccccc1NC(=O)CC1S/C(=N\c2nccs2)N(CC)C1=O (stereo not drawn),/,-1,17187*,-2,0
CC(C)=CCOc1ccc2c(c1)O/C(=C\c1cccc(F)c1)C2=O,-17,/,/,/,/
COc1ccc(CNC(=O)C2CCCN(Cc3nc(-c4cccc(C)c4)oc3C)C2)cc1 (stereo not drawn),2,-1,2740,0,2
Cc1ccc(S(=O)(=O)Nc2cc(C(=O)O)ccc2N2CCCCC2)cc1,-5,-2,23478*,-1,1
CC(=O)C(=NNc1ccccc1)Sc1nncn1C,0,/,/,/,/
Cn1nnnc1SCCNCc1ccccc1F,-1,-1,22828*,-2,-6
COc1ccc(NC(=O)/C=C/C2=Cc3ccccc3OC2)c([N+](=O)[O-])c1,7,/,/,/,/
CCC(C(=O)Nc1cnccn1)c1ccccc1 (stereo not drawn),-10,0,24267*,-2,-5
CCSc1nnc(-c2cccnc2)n1-c1ccc(Cl)c(C)c1,4,-8,17981*,6,8
CC[C@@](CNC(=O)c1ccccc1Br)(OC)c1ccccc1,3,/,/,/,/
O=C(c1cnn2c(C(F)(F)F)cc(-c3ccc4c(c3)OCO4)nc12)N1CCCC1,-5,-1,21315*,?,0
CCCn1c(NCc2ccco2)nc2c1c(=O)n(C)c(=O)n2C,-8,-2,2495,0,-10
CC(C)(C)c1ccc(OCC(=O)Nc2ccc3c(c2)N(C(=O)C2CC2)CC3)cc1,-9,/,/,/,/
O=C(CCSc1ccc(Cl)cc1)Nc1nnc(-c2ccco2)o1,-6,/,/,/,/
COC(=O)c1ccc(-n2cccn2)nc1,-33,/,/,/,/
C/C(=N\O)C1/C(=N/O)CC2C1C2(C)C (stereo not drawn),/,-1,23424*,-1,-2
COc1ccc(OC)c(NC(=O)c2cccc3nc4ccccc4nc23)c1,-3,/,/,/,/
O=S(=O)(NCCn1ccc(-c2cccs2)n1)c1ccc2c(c1)CCCC2,-9,/,/,/,/
O=C(c1ccc(-n2cccc2)cc1)N1CCC[C@H](Cc2nc(-c3cnccn3)no2)C1,-3,/,/,/,/
CCOc1ccc(-n2nnnc2CNC(=O)CCCN2C(=O)c3ccccc3C2=O)cc1,-7,/,/,/,/
COc1ccc(C)cc1-n1nnnc1SC/C(O)=C(\C#N)c1nc2ccccc2[nH]1,/,1,21719*,0,-1
CCN(CC)C(=O)CC(c1ccccc1)c1ccco1 (stereo not drawn),-2,-5,24247*,-1,-3
Cc1ccc2c(c1)[C@@H]1CN(C)CC[C@@H]1N2C(=O)Nc1cccc(C(F)(F)F)c1,-8,-3,23738*,-3,-5
CCOC(=O)c1ccc(NC2c3ncccc3C(=O)N2Cc2ccc(F)cc2)cc1 (stereo not drawn),-8,-3,24047*,-1,-2
CC(NC(=O)c1cccnc1)c1ccc2c(c1)OCO2 (stereo not drawn),7,-1,16408*,?,-2
Cc1cccn2c(=O)c3c(nc12)N1CCc2ccccc2C1C1(C3)C(=O)NC(=O)N(C)C1=O (stereo not drawn),5,-3,19729*,1,0
O=C(NN1C(=O)/C(=C/c2cccnc2)SC1=S)C(c1ccccc1)c1ccccc1,8,-2,21106*,-1,-2

# Screening results from PubChem BioAssay.
